Hits are enriched below; roughly 2.2% of the tested compounds scored in any of these assays.
SUMO Mot1 rescue = SUMOylation pathway inhibition by Mot1-301 growth rescue; S. cerevisiae Mot1-301 growth rescue, ATP luminescence, 38.5C; percent above DMSO median, 100 means doubled; growth rescue, % at 18.8 µM; actives 1% (n = 320,000);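 active means every valid replicate shows activation above 250% relative to neutral control wells; inactive means the rest, any valid replicate at or below 250%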
Efflux pump inh = antifungal efflux pump inhibition, Nile Red retention; S. cerevisiae Candida pump triplex; inhibition, % at 10 µM; actives 0.44% (n = 330,000); AID 485275;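 active means plate passing quality check with inhibition over a set limit, or well fluorescence over plate mean plus 4 SD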;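 further: Nile Red retained in pooled yeast measured as flow cytometry median fluorescence; higher means more Nile Red kept so more efflux inhibition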
SKN-1 inh = C. elegans SKN-1 inhibition; C. elegans VP596 Pgst-4::GFP/RFP ratio, acrylamide-induced, 24 h; actives 0.49% (n = 360,000); inhibition, % at 21.8 µM;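 active means interference check ratio from 0.5 to 1.5 plus GFP to RFP signal ratio inhibition reaching or exceeding a fixed threshold, cut at about 30% in these data, passing the limit was not always enough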
HGIII-sPLA2 inh = Inhibits HGIII-sPLA2 liposome hydrolysis, primary screen; AID 743126; inhibition, % at 12.2 µM; actives 0.56% (n = 370,000); QFRET BODIPY PC-A2 liposome hydrolysis, fluorescence; Q9NZ20;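 active means inhibition above mean plus 3 SD of compounds lying within the high and low control bounds, cut at about 19% in these data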
Target sequence (Q9NZ20 whole entry, looked up): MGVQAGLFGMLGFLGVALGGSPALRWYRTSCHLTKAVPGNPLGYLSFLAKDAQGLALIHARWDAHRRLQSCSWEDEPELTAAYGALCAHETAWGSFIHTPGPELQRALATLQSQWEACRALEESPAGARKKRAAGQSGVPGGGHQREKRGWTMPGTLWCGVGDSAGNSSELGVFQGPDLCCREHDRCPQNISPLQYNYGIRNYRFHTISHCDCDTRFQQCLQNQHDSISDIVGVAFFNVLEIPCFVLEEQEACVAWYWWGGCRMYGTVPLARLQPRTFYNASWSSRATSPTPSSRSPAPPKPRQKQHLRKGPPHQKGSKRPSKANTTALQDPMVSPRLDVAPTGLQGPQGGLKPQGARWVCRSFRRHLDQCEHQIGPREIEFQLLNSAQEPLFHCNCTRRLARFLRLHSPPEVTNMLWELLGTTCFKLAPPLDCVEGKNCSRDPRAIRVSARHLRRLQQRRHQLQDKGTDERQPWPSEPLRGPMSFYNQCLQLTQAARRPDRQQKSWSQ
sPLA2 confirm = human GIII-sPLA2 inhibition, confirmation; shares compounds with HGIII-sPLA2 inh; recombinant hGIII-sPLA2, BODIPY PC-A2 QFRET fluorescence; inhibition, % at 12.2 µM; actives 34% (n = 2,000); AID 743280;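 active means mean inhibition across triplicates above the hit cutoff set in the earlier primary screen, cut at about 19% in these data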
BODIPY interf = 535nm fluorescence interference, HGIII-sPLA2 counter-screen; BODIPY FL product fluorescence interference, QFRET; inhibition, % at 12.2 µM; AID 743282; shares compounds with HGIII-sPLA2 inh; actives 8.5% (n = 2,000);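 active means average inhibition above the solvent-only control mean plus 3 SD, cut at about 6% in these data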
BODIPY interf DR = counter-screen for HGIII-sPLA2 inhibitors: 535nm fluorescence interference, dose response; IC50, µM; BODIPY FL product fluorescence interference, cell-free; 240 tested, under 10 active; shares compounds with HGIII-sPLA2 inh;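 active means IC50 at or below 10 µM; inactive means IC50 above 10 µM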
Of the large screens only hits and unclear results are named; the others gave an inactive call (follow-up assays come after a bar, where shown).

Cc1ccc(-c2nnc(SCC(=O)NNC(=S)Nc3ccccc3)n2C2CCCCC2)cc1	HGIII-sPLA2 inh 28 (no result: SUMO Mot1 rescue, Efflux pump inh, SKN-1 inh) | sPLA2 confirm 33 | BODIPY interf inactive | BODIPY interf DR inactive
CC(=O)c1cccc(NCC(=O)N2CCN(S(=O)(=O)c3ccccc3)CC2)c1	none
CCCNC(=S)N1CCC(C(=O)c2ccc(Cl)cc2)CC1	none
COc1ccc(NC(=S)NCCCN2CCOCC2)cc1	HGIII-sPLA2 inh 22 | sPLA2 confirm inactive | BODIPY interf inactive
Cc1ccc(-n2c(SCC(=O)c3ccc(Br)cc3)nnc2-c2ccncc2)cc1	none (no result: SUMO Mot1 rescue, Efflux pump inh, SKN-1 inh)
COc1ccc(-c2ccc(NC(=O)c3ccco3)cc2)nn1	none
O=C(NCC(c1cccs1)N1CCOCC1)c1cc([N+](=O)[O-])ccc1Cl (configuration not stated)	HGIII-sPLA2 inh 19.4 | sPLA2 confirm inactive | BODIPY interf inactive
CC12CCC(C(=O)N(CSC(=S)N/N=C\c3ccccc3O)C1=O)C2(C)C (configuration not stated)	HGIII-sPLA2 inh 28 | sPLA2 confirm 36 | BODIPY interf inactive
COc1ccc([C@H]2C[C@H](O)C[C@@H](CCn3cc(-c4ccccc4)nn3)O2)cc1	none (no result: SUMO Mot1 rescue, Efflux pump inh)
CCOc1ccc(C2CC(c3ccc(CC)cc3)Nc3nc(N)nn32)cc1 (configuration not stated)	HGIII-sPLA2 inh 21.6 | sPLA2 confirm inactive | BODIPY interf inactive
COc1ccc2nc(Nc3ccc4c(c3)OCO4)sc2c1	HGIII-sPLA2 inh 85.7 | sPLA2 confirm inactive | BODIPY interf inactive
CCOc1ccc(NC(=O)COc2nsnc2N2CCCCC2)cc1	none
Oc1ccccc1/C=N/n1c(COc2ccccc2)n[nH]c1=S	HGIII-sPLA2 inh 24 | sPLA2 confirm inactive | BODIPY interf inactive
CCOc1ccc(CSC(=N)N)cc1Cl	HGIII-sPLA2 inh 25.9 | sPLA2 confirm inactive | BODIPY interf inactive
Cc1cc(N2CCN(C)CC2)nc2ccc(NC(=S)N3CCN(c4ccc(F)cc4)CC3)cc12	none
CCCCOCCCNC(=O)C[C@H]1C[C@@]2(C(=O)OC)C(=C[C@H](C(C)(C)C)O[C@@H]2C)N(Cc2cccc3ccccc23)C1=O	none (no result: SUMO Mot1 rescue, Efflux pump inh, SKN-1 inh)
Cn1cc(/C=C2\SC(=S)N(N3CCOCC3)C2=O)c2ccccc21	HGIII-sPLA2 inh 21 | sPLA2 confirm inactive | BODIPY interf inactive
O=C(CC1C(=O)NCCN1Cc1c(F)cccc1Cl)NC1CCCCCC1 (configuration not stated)	none
O=C(Nc1ccc(F)cc1)c1ccc2c(c1)S(=O)(=O)N=C1CCCCCN12	none
C=CCS/C(N)=N\N=C\c1c(O)ccc2ccccc12	HGIII-sPLA2 inh 20.3 | sPLA2 confirm 28.8 | BODIPY interf inactive | BODIPY interf DR inactive
CCC(Nc1ccc(OC)cc1)C(=O)N/N=C/c1ccc([N+](=O)[O-])cc1 (configuration not stated)	HGIII-sPLA2 inh 20 | sPLA2 confirm inactive | BODIPY interf inactive
C=CCc1c(C)nc2cc(-c3ccc(C)cc3)[nH]n2c1=O	none
Nc1nccc(NCCSCc2ccccc2)n1	none (no result: SUMO Mot1 rescue, Efflux pump inh)
C[C@H](CO)N1C[C@H](C)[C@@H](CN(C)S(=O)(=O)c2cccs2)OCc2cnnn2CCCC1=O	none (no result: SUMO Mot1 rescue, Efflux pump inh)
CCc1ccc(Nc2nc(N)nc(CSc3nc4ccccc4s3)n2)cc1	HGIII-sPLA2 inh 24 | sPLA2 confirm inactive | BODIPY interf inactive
CC1(C)Oc2ccc(C#N)cc2[C@@H](N2CCCC2=O)[C@@H]1O	HGIII-sPLA2 inh 21.1 | sPLA2 confirm inactive | BODIPY interf inactive
COc1ccc2nc(Nc3nc4cc5c(cc4s3)OCO5)sc2c1	HGIII-sPLA2 inh 23.2 | sPLA2 confirm 36.7 | BODIPY interf inactive | BODIPY interf DR inactive
CC(=O)Nc1nnc(S(=O)(=O)N2CCN(c3ccc([N+](=O)[O-])cc3Cl)CC2)s1	none
CCOC(=O)c1c(C)[nH]c(C(=O)N2CCN(C(=O)OCC)CC2)c1C	none
Oc1ccccc1/C=N/Nc1ccccc1	none
Cc1n[nH]c(=S)n1/N=C/c1ccccc1OCc1ccc(Cl)cc1Cl	HGIII-sPLA2 inh 20 | sPLA2 confirm inactive | BODIPY interf inactive
COc1ccc(-c2c(C)oc3c(CN4CCCCC4C)c(O)ccc3c2=O)cc1 (configuration not stated)	none
Cc1ccc(S(=O)(=O)CNC(=S)c2ccc3ccccc3c2)cc1	HGIII-sPLA2 inh 19.9 | sPLA2 confirm 24.4 | BODIPY interf inactive
OCC(CCc1c[nH]c2ccccc12)c1c[nH]c2ccccc12 (configuration not stated)	HGIII-sPLA2 inh 35 (no result: SUMO Mot1 rescue, Efflux pump inh, SKN-1 inh) | sPLA2 confirm inactive | BODIPY interf 10
Cc1csc(N(C(=O)Cc2ccccc2F)c2ccccc2)n1	HGIII-sPLA2 inh 19.7 | sPLA2 confirm inactive | BODIPY interf inactive
Cn1nc(C(C)(C)C)cc1NC(=O)Nc1cc(Cl)cc(Cl)c1	none
C/C(=N\NC(=S)NCC(C)(C)C)c1cc(F)cc(F)c1O	HGIII-sPLA2 inh 33 | sPLA2 confirm 43 | BODIPY interf inactive | BODIPY interf DR inactive
COc1ccc(OCCNC(=O)c2ccc3nc(C)c(N(C)C(=O)CCc4ccccc4)n3c2)cc1	none (no result: SUMO Mot1 rescue, Efflux pump inh)
COc1ccc(S(=O)(=O)N2CCC(C(=O)NCCC(=O)NCc3ccccn3)CC2)cc1	none (no result: SUMO Mot1 rescue, Efflux pump inh)
CC1CN(c2ccc([N+](=O)[O-])c(NCCOc3ccccc3)c2)CCN1 (configuration not stated)	HGIII-sPLA2 inh 39.1 | sPLA2 confirm inactive | BODIPY interf inactive
CCC1Cc2[nH]c(=S)[nH]c(=O)c2C(c2ccc(Cl)cc2)O1 (configuration not stated)	HGIII-sPLA2 inh 21.5 (no result: SUMO Mot1 rescue, Efflux pump inh) | sPLA2 confirm inactive | BODIPY interf inactive
CCN(CC)c1ccc(NC(=O)c2ccc3c(c2)OCO3)cc1	HGIII-sPLA2 inh 19.6 | sPLA2 confirm inactive | BODIPY interf inactive
Cc1cccc(C)c1NC(=O)c1cccc2c1-c1ccccc1C2=O	HGIII-sPLA2 inh 22 | sPLA2 confirm inactive | BODIPY interf inactive
COC(=O)CN1C(=S)N(c2ccc(Cl)cc2)C(=O)C1CC(=O)Nc1ccc(F)cc1 (configuration not stated)	none
c1ccc(CN2CCOCC2)cc1	none
CCOc1ccc(CSC(=N)N)cc1[N+](=O)[O-]	HGIII-sPLA2 inh 21.9 (no result: SUMO Mot1 rescue) | sPLA2 confirm inactive | BODIPY interf inactive
Cc1cc(C)nc(NS(=O)(=O)c2ccc(NC(=O)CSc3ncn[nH]3)cc2)n1	none
COCCOC(=O)C1=C(C)NC(=S)NC1/C=C/c1ccccc1 (configuration not stated)	HGIII-sPLA2 inh 22.1 | sPLA2 confirm inactive | BODIPY interf inactive
COc1ccc(C(=O)Nc2nc3c(s2)Cc2cc(OC)ccc2-3)cc1	none
COc1cccc(C(=O)NCc2ccc3c(c2)cc(C)n3C)c1	none
CCOC(=O)C1(C)CCCCCN1C(=O)c1ccc(N(C)C)cc1 (configuration not stated)	HGIII-sPLA2 inh 19.4 (no result: SUMO Mot1 rescue, Efflux pump inh) | sPLA2 confirm inactive | BODIPY interf inactive
Oc1ccccc1/C=N/Nc1ncc(Br)cn1	HGIII-sPLA2 inh 28.8 | sPLA2 confirm inactive | BODIPY interf 31.6
Cc1ccc(S(=O)(=O)CNC(=S)c2cccc(C)c2)cc1	none

High-throughput results (PubChem)
